# TSHR agonist: qHTS Assay for Agonists of the Thyroid Stimulating Hormone Receptor; 0.48% of 73,000 active; HEK293-CNG-TSHR cells (CNG channel as cAMP sensor), membrane potential dye, cAMP; Potency, µM (series often up to 57.1 µM), for inactives: at the top dose activation, most hits filed as activators; active = well fitted activation curve with a large enough effect in the main read-out, with a control signal flat, not every such curve was filed as active; inconclusive = small, poorly fitted or top-dose-only effect, or a change in a side signal; inactive = no such curve, though single readings can be large or run the other way; % of control where 0% means no effect;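 note: the control signal comes from parental cells without the receptor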
# Target sequence (P16473 whole entry, looked up): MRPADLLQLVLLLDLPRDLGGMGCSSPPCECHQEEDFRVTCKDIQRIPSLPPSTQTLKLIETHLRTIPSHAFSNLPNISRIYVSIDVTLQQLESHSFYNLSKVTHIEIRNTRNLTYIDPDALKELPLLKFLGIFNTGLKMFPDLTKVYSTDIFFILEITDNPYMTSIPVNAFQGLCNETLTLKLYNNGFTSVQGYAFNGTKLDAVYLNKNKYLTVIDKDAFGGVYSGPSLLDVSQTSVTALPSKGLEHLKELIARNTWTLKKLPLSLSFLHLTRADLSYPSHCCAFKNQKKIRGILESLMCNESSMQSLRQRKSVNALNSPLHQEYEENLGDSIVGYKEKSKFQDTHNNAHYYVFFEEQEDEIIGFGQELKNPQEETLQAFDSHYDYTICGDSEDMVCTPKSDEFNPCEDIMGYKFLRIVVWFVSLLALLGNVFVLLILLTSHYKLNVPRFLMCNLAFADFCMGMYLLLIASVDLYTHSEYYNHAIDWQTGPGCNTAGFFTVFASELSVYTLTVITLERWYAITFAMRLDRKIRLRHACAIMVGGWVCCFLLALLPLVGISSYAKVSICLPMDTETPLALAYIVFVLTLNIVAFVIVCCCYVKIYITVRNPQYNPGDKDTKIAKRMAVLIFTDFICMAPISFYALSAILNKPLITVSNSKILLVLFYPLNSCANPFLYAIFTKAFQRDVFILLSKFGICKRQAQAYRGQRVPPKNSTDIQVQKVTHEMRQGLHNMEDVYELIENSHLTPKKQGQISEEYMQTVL
#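 HEK 293 cells stably expressing TSHR and a cAMP-gated CNG channel; parental CNG-only cells as counterscreen. Cells preloaded 60 min with membrane potential dye plus 100 uM RO 20-1724, then compound 30 min; fluorescence read at 590 nm.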
# ERK AVP block: qHTS Assay for Inhibitors of the ERK Signaling Pathway using a Homogeneous Screening Assay | HEK293-V1b, vasopressin-stimulated pERK AlphaScreen | Potency, µM (doses to about 57.5 µM), for inactives: top-dose activity, negative = inhibition, most hits filed as inhibitors | 0.99% of 72,000 active | AID 995, 2007; note: % is set by controls: 0 for no effect and ±100 for the full control effect; nearly all actives have a fitted effect of over 55% in size
#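 HEK293 cells stably expressing V1b receptor, preincubated 30 min at 37 °C with compound, then stimulated 5 min with 25 nM vasopressin. Phospho-ERK by AlphaScreen SureFire after 5 h RT; normalized to DMSO and vasopressin; AC50 by Hill fit.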
# Tau filament bind: qHTS Assay for Tau Filament Binding | Microtubule-associated protein tau (Homo sapiens), P10636 | recombinant tau filaments, thioflavin S fluorescence, 15 h; filaments grown with octadecylsulfate alongside compound | Potency, µM (series often up to 57.1 µM), without a hit: top-dose activity change, negative = inhibition | 2% of 71,000 active | AID 596, 2007;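 note: % is set by controls: 0 for no effect and ±100 for the full control effect; actives lower thioflavin S fluorescence by blocking filaments or displacing dye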
#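 Recombinant tau protein (human, 1 uM final) plus 30 uM ODS in HEPES pH 7.4 with NaCl, DTT and thioflavine S. Compound present from the start; fluorescence at 510 nm after 15 h, 37 C.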
# HEK293 cAMP cs: qHTS Assay for Agonists of the Thyroid Stimulating Hormone Receptor: Activators of Intracellular cAMP Concentrations in Parental HEK 293; parental HEK293 CNG cAMP sensor, membrane potential fluorescence; Potency, µM (titrated, usually from 57.1 µM), without a hit: top-dose activation, actives largely listed as activators; 2.5% of 73,000 active; note: % of control where 0% means no effect; nearly all actives have a fitted effect of over 55% in size
#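 Parental HEK 293 cells stably expressing a cAMP-gated CNG channel were loaded with membrane potential dye containing 100 uM RO 20-1724 for 60 min. Compound added for 30 min; depolarization read as fluorescence intensity at 590 nm.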
# CRE Fsk mod: Cell signaling CRE-BLA (Fsk stim). CHO CRE-bla reporter (cAMP response element driving beta-lactamase), forskolin EC10, beta-lactamase ratio. Potency, µM (doses to about 38.2 µM), inactives show at the top dose activity change, negative = inhibition, usual class: activators. 2.5% of 71,000 active. AID 662, 2007; active = well fitted activation curve with a large enough effect in the signal ratio, with a control signal flat, not every such curve was filed as active; inconclusive = small, poorly fitted or top-dose-only effect, or effect the other way, or a change in a side signal; the % refers to the signal ratio; note: % of control where 0% means no effect
#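 Titrated compounds plus EC10 NKH 477 on CHO CRE-bla cells, 3 h, 37 °C. CCF4, 2 h RT. Ratio 460/530 nm → AC50.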
# * = called active by the depositor; ? = inconclusive; · = no result shown; [ ] = remark or other dose. An excerpt weighted towards active compounds, which were near 7.4% of everything screened. Unless noted, calls come from the whole dose curve; as a rule, active = well fitted curve in the direction sought with a large enough effect; inconclusive = small, poorly fitted or top-dose-only effect, or another doubt; inactive = no such curve, though single readings can be large; an effect the other way counts as inactive or inconclusive. Potency is the fitted concentration of half-maximal effect.
SMILES,TSHR agonist,ERK AVP block,Tau filament bind,HEK293 cAMP cs,CRE Fsk mod
O=C(c1cccc(F)c1)N1CCC2(CC1)CCN(c1ccc(-c3ccccc3)cc1)CC2,?,-7%,-1%,16µM*,-7%
OCc1ccncc1.OCc1ccncc1.[Cl][Pt]([Cl])([Cl])[Cl],-1%[11.4 µM],-10%[11.5 µM],4%[11.4 µM],-13%[11.4 µM],5%[7.6 µM]
CC(=O)N1CCN(c2ccc(Oc3nc(-c4ccccc4)nc4ccccc34)cc2)CC1,25µM*,12%,5%,-1%,1%
O=C(CSc1ccc2nnc(-c3ccccc3)n2n1)N1CCN(c2ccccc2)CC1,-6%,·,1.6µM*,7%,?
CN(Cc1ccccc1)c1nc2c(c(=O)[nH]c(=O)n2C)n1C,-3%,-11%,-5%,-6%,12%
COc1cccc(N=Cc2ccc(O)cc2O)c1,-1%,-8%,32µM*,14%,-15%
CC(C)n1c(C(=O)OCC(=O)NCc2ccc3c(c2)OCO3)cc2sccc21,?,-29%,15%,7.9µM*,18%
CC(C)C[C@@H](CC(=O)N[C@@H](CCC(=O)O)CC(=O)O)NC(=O)[C@@H]1CNCC[C@H]1NC(=O)C[C@H](CCCN)NC(=O)C[C@H](Cc1ccccc1)NC(=O)[C@@H]1CNCC[C@H]1N,5%,·,-4%,-4%,-16%
Cc1ccc(-c2cc3nc(C)cc(NCc4ccco4)n3n2)cc1,5%,9%,37%,12%,13µM*
NCCc1nc(-c2nc(C(=O)O)cs2)cs1,0%[11.4 µM],-20%[11.5 µM],2%[11.4 µM],-8%[11.4 µM],7%[7.6 µM]
COc1cccc(Nc2ncc3nc(CCc4ccccc4)c(=O)n(C4CC4)c3n2)c1,9%,13%,442%,12%,?
Nc1c(OCC(=O)O)ccc2cc(S(=O)(=O)O)ccc12,-6%[11.4 µM],-1%[11.5 µM],5%[11.4 µM],1%[11.4 µM],-1%[7.6 µM]
CC(C)(C)C(=O)/C=C(N)/C=C/c1ccccc1,?,3%,25µM*,?,-10%
O=C(COc1ccccc1)Nc1cccc(-c2nnc(-c3ccccc3)o2)c1,?,-3%,79%,25µM*,-2%
CCOC(=O)c1oc2cccc(O)c2c1CN1CCOCC1,0%,-11%,-7%,20%,13µM*
CC(C)(C)N1C(=O)[C@H]2[C@H]3[C@H](O)[C@H](O)C/C(=N/OCc4ccccc4)[C@@H]3CC[C@@H]2C1=O,-1%[11.4 µM],22%[11.5 µM],·,2%[11.4 µM],·
C=CCn1cnc2c(c1=O)c1nc3ccccc3nc1n2/N=C/c1cccc(OC)c1OC,-6%,-13%,?,-8%,?
O=c1oc2cc(N=Cc3ccc4c(c3)OCO4)ccc2c2ccccc12,6%[11.4 µM],-7%[11.5 µM],2%[11.4 µM],1%[11.4 µM],17%[7.6 µM]
CC1(C)O[C@H]2C[C@@H]3[C@H]4CCC5=CC(=O)CC[C@@]5(C)[C@]4(F)[C@@H](O)C[C@@]3(C)[C@@]2(C(=O)CCl)O1,4%[25.6 µM],1%[25.7 µM],-2%[25.6 µM],12%[25.6 µM],?
COc1ccc2c(c1)CCC1C2CC[C@]2(C)[C@H](NCCCCCCN3C(=O)C=CC3=O)CC[C@@H]12 (some centres not stated),9%,-3%,-10%,1%,0%
Cn1cnc([N+](=O)[O-])c1Sc1nc(N)nc2c1ncn2[C@H]1C[C@H](O)[C@@H](CO)O1,0%[11.4 µM],16%[11.5 µM],-1%[11.4 µM],6%[11.4 µM],8%[7.6 µM]
N[C@H](C(=O)O)[C@H](N)C(=O)O,8%[11.4 µM],1%[11.5 µM],-9%[11.4 µM],1%[11.4 µM],4%[7.6 µM]
Cc1cc(O)c(-c2cc(C(=O)Nc3ccc(S(=O)(=O)N4CCOCC4)cc3)[nH]n2)cc1C,-30%,25µM*,418%,-12%,?
COC(=O)c1cc2sccc2n1CC(=O)Nc1ccc(OC)c(OC)c1OC,3%[11.4 µM],-20%,23%,2%,2%
CCOC(=O)N1CCN(c2c(F)cc3[nH]c(=S)[nH]c3c2Br)CC1,20%,14%,16µM*,1%,?
SMILES,TSHR agonist,ERK AVP block,Tau filament bind,HEK293 cAMP cs,CRE Fsk mod
FC(F)(F)c1ccccc1-c1ccc2ncnc(NC3CCNCC3)c2c1,4%,7%,6%,10%,?
Cc1cc(Cl)cc2c1NC(=O)[C@]21[C@@H]2C(=O)N(Cc3ccccc3)C(=O)[C@@H]2[C@@H]2CCCN21,19%,?,25µM*,-12%,-14%
COc1ccccc1-c1ccc2ncnc(N3CCNCC3)c2c1,11%,3%,1%,12%,?
CCO[P@]1(=O)OC[C@@H]2O[C@H](n3cnc4c(N)ncnc43)[C@H](O)[C@@H]2O1,0%[11.4 µM],-17%[11.5 µM],-1%[11.4 µM],11%[11.4 µM],7%[7.6 µM]
O=C(Nc1cccc(Cl)c1N1CCCC1)c1cc2ccccc2o1,?,32%,17%,25µM*,?
COc1ccccc1-c1nc(C#N)c(NCc2ccc(F)cc2)o1,9%,-20%,-3%,-2%,13µM*
N#Cc1c(N)nc2c(c1-c1ccco1)CCCCC2,2%,-14%,29%,14%,?
O=C(Cc1ccccc1)N1CCC(c2nc(-c3ccc(F)cc3)no2)CC1,?,20µM*,10%,?,-1%
COCCn1c(=O)cnc2cnc(Oc3cccc(Cl)c3)nc21,?,-7%,-4%,?,-5%
CN(C)c1ccc(-c2cc(-n3ccnc3)ncn2)cc1,0%,3%,-9%,-15%,10µM*
C=CCn1cnc2c(c1=O)c1nc3ccccc3nc1n2/N=C/c1cc(OC)c(OC)c(OC)c1,-8%,-15%,?,-14%,1.6µM*
Cc1ccc(C(C(=O)NCc2ccco2)N(CCc2ccccc2)C(=O)Cn2nnc3ccccc32)o1 (configuration not stated),?,-2%,-1%,13µM*,-16%
[O-][N+]1=c2ccc(Nc3ccccc3)cc2=NC12CCCCC2,?,?,13µM*,-65%,?
CC(C)=NOCc1ccc(-c2cc(-c3ccccc3)no2)cc1,-3%[11.4 µM],22%[11.5 µM],·,10%[11.4 µM],·
Cn1c(C(=O)N2CCCC(C(=O)NCc3cccs3)C2)cc2sccc21 (configuration not stated),25µM*,?,3%,4%,-4%
Oc1ccc(C=Nc2cccc3ncccc23)c(O)c1,-5%,?,64%,5%,?
COc1ccc(C)cc1Nc1cc(C)nc2nc(C)nn12,9%,-21%,-5%,12%,10µM*
CCN1c2ccccc2-c2nc3ccccc3n2C1c1ccncc1 (configuration not stated),?,19%,-1%,20µM*,?
O=C(c1ccco1)N1CCN(C(=O)c2cc(-c3ccncc3)nc3ccc(Br)cc23)CC1,8%,-30%,-19%,-21%,?
CCOC(=O)c1c(-c2ccc(C)o2)csc1NC(=O)CSc1nncs1,?,8%,11%,25µM*,?
CCN1C(=O)[C@H]2[C@H]3[C@H](O)[C@H](O)C/C(=N/NC(=O)OCc4ccccc4)[C@@H]3CC[C@@H]2C1=O,-5%[11.4 µM],-8%[11.5 µM],·,-6%[11.4 µM],·
CCOC(=O)CSc1ccc2nnc(-c3cccs3)n2n1,?,·,-21%,?,4µM*
COc1ccc(C(C(O)C(=O)c2c[nH]c3ccccc23)N2CCN(c3ccc(OC)cc3)CC2)cc1 (configuration not stated),-5%[11.4 µM],7%,13µM*,-11%,?
CCC(C)(C(=O)NC1CCCCC1)N(Cc1ccco1)C(=O)c1ccc2c(c1)OCO2 (configuration not stated),?,-16%,10%,7.9µM*,-6%
